This note sets out measurements from the supplement of paper PMC7156485.

Holding throughout (details): concentration: 10 µM; 24 h
In assay [1] the test system is HCC1569. Description: cell number relative to DMSO (% of DMSO); higher = more cells (less growth inhibition / toxicity). The procedure, abridged: (§1)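 HCC1569 and TDF cells were seeded at 800 per well in 384-well plates in RPMI with 10% FBS and treated with compounds at 10 µM for 24 h at 37 °C, in triplicate. After fixation in 3.7% formaldehyde, cells were stained with a rabbit anti-H1.0 antibody, an AlexaFluor 647 secondary and DAPI, and six fields per well were imaged at ×10. H1.0 nuclear intensity or cell number is given as percent of the plate control, using the median of replicates, with HCC1569 values smoothed for positional effects.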

In assay [2] the test system is TDF. Described as above. An outline of the steps:
as §1

In assay [3] the test system is TDF. Description: H1.0 immunofluorescence intensity relative to DMSO (% of DMSO); higher = stronger H1.0 induction, active = 120 or more. The procedure, abridged:
as §1

The test system of assay [4] is HCC1569. Description: H1.0 immunofluorescence intensity relative to DMSO (% of DMSO); higher = stronger H1.0 induction, active = 140 or more. The procedure, abridged: as §1
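Wherever H1.0 immunofluorescence intensity relative to DMSO is given: TDF is a line of transformed human dermal fibroblasts of mesenchymal origin.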
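Wherever cell number relative to DMSO is given: TDF denotes transformed human dermal fibroblasts of mesenchymal origin.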

`CC1=CCC(C)(C)C=CC(=O)C(C)=CCC1` [Zerumbone]: the cell number came out at 87.7 with HCC1569 [1] and 89.7 in the assay on TDF [2]. For the same compound, the H1.0 immunofluorescence intensity was 104 (inactive) in the assay with TDF [3] and 121 (inactive) with HCC1569 [4].

For the compound `CC1CCC2(C(=O)O)CCC3(C)C(=CCC4C5(C)CCC(O)C(C)(C)C5CCC43C)C2C1C` (stereo unspecified) [Ursolic acid], the cell number in the assay with HCC1569 [1] is 100; in the assay with TDF [2] it was 101. Besides, the values for the H1.0 immunofluorescence intensity in the assay with TDF [3] and with HCC1569 [4] were 97.5 (inactive) and 93.7 (inactive), respectively.

Regarding `CNCCC(Oc1ccc(C(F)(F)F)cc1)c1ccccc1.Cl` (stereo not drawn) [S-(+)-Fluoxetine hydrochloride], the cell number in the assay on HCC1569 [1] is 91.2; with TDF [2], 93.3. Further, the figures for the H1.0 immunofluorescence intensity in the assay with TDF [3] and in the assay with HCC1569 [4] were 107 (inactive) and 111 (inactive), respectively.

Turning to `CCCCc1nc(Cl)c(CO)n1Cc1ccc(-c2ccccc2-c2nnn[n-]2)cc1.[K+]` [Losartan potassium], the cell number was 102 in the assay with HCC1569 [1] and 90.1 with TDF [2]. Further, the H1.0 immunofluorescence intensity in the assay with TDF [3] was 98.1 (inactive); in the assay on HCC1569 [4], 102 (inactive).

`CC1=C(C(=O)O)N2C(=O)C(NC(=O)C(N)c3ccccc3)C2SC1` (stereo unspecified) [Cephalexin hydrate]: the values for the cell number in the assay with HCC1569 [1] and in the assay on TDF [2] were 104 and 111, respectively. In addition, the H1.0 immunofluorescence intensity in the assay with TDF [3] is 102 (inactive); with HCC1569 [4], 96.5 (inactive).

Turning to `CN(CCOc1ccc(CC2SC(=O)NC2=O)cc1)c1ccccn1.O=C(O)C=CC(=O)O` (stereo unspecified) [Rosiglitazone maleate], the cell number in the assay with HCC1569 [1] is 103; in the assay with TDF [2], 113. Moreover, the H1.0 immunofluorescence intensity was 92.5 (inactive) in the assay on TDF [3] and 101 (inactive) in the assay with HCC1569 [4].

Consider `Cn1c(=O)c2c(ncn2CC2OCCO2)n(C)c1=O` [Doxofylline], for which the cell number in the assay with HCC1569 [1] was 103; with TDF [2] it was 106. Further, the H1.0 immunofluorescence intensity with TDF [3] was 105 (inactive); in the assay on HCC1569 [4], 104 (inactive).

For the compound `CCNC(=O)CC[C@H](N)C(=O)O` [L-Theanine], the cell number in the assay with HCC1569 [1] and in the assay with TDF [2] was 103 in each case. Besides, the H1.0 immunofluorescence intensity in the assay on TDF [3] is 102 (inactive); in the assay with HCC1569 [4], 95.6 (inactive).

Take `COCC(=O)OC1(CCN(C)CCCc2nc3ccccc3[nH]2)CCc2cc(F)ccc2C1C(C)C.Cl.Cl` (stereo unspecified) [Mibefradil dihydrochloride]: the results for the cell number in the assay with HCC1569 [1] and with TDF [2] were 84.2 and 90.1, respectively. Also, the figures for the H1.0 immunofluorescence intensity in the assay with TDF [3] and in the assay with HCC1569 [4] were 111 (inactive) and 124 (inactive), respectively.
